From article PMC4336329 (PLoS ONE, 2015)
Among all 310,000 compounds or so, about 14,000 (4.5%) showed an effect of 50% or more. The effect is printed as a negative number. Shown is part of a subset that was picked to be rich in strong results.

Each compound was assayed against human ether-à-go-go-related gene (hERG) potassium channel (human, UniProt Q12809) (assay: primary screen, population patch clamp on CHO cells stably expressing hERG; higher = less effect of the substance).
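Also: peak tail current of the secondary pulse compared with the same well before compound.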

human ether-à-go-go-related gene (hERG) potassium channel, sequence (Q12809 whole entry, looked up): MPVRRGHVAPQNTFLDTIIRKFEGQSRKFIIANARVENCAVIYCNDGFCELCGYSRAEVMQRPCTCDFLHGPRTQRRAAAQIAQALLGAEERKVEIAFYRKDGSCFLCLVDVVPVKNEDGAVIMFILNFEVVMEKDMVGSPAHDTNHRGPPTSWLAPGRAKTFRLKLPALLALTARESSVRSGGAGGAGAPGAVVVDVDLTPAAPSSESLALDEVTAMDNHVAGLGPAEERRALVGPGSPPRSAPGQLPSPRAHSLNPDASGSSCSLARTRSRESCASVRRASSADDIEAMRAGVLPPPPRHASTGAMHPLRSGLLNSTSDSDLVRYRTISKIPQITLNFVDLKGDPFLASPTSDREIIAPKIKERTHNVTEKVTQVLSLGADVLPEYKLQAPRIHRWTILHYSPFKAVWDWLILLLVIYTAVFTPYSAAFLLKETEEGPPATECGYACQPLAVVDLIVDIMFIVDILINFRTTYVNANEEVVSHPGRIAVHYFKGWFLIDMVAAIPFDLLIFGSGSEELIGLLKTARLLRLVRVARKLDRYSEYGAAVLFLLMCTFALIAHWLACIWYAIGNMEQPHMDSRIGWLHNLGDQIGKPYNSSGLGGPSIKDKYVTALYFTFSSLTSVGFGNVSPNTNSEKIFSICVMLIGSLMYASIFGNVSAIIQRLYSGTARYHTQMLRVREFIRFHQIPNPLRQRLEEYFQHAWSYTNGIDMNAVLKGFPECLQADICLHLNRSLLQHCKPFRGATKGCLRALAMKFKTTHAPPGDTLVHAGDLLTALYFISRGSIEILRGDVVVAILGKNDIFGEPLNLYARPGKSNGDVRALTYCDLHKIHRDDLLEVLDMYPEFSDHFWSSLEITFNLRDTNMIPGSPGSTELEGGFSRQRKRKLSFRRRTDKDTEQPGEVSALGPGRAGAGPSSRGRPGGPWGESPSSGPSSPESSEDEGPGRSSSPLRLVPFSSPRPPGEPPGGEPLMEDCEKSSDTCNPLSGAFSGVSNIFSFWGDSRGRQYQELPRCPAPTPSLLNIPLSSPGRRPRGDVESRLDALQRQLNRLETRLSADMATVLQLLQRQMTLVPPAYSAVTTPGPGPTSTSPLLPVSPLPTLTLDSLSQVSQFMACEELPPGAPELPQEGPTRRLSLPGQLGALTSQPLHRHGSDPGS

Row | SMILES | hERG current change (%, negative = inhibition) at 10uM
1 | COc1cc(OC)cc(C(=O)N2CCN(Cc3ccccc3[N+](=O)[O-])CC2)c1.O=C(O)C(=O)O | -46.5%
2 | CC(C)Cn1c(N2CCN(CC(=O)Nc3ccc(Cl)cc3)CC2)nc2ccccc21 | -70.5%
3 | COc1ccc2oc(C(=O)OCC(=O)N3C(C)CCCC3C)c(C)c2c1 (stereo not shown) | -14.8%
4 | O=C(CSc1nc2ccccc2c(=O)n1CC1CCCO1)Nc1ccccc1 (stereo not shown) | -14.1%
5 | CCN(CC)c1ccc(C(=O)OCC(=O)Nc2cccc(S(=O)(=O)NC3=NCCCCC3)c2)cc1 | 7.02%
6 | CCOc1ccccc1Nc1nnc(SCC(=O)Nc2cc(C)on2)s1 | 6.14%
7 | CCOC(=O)C1CCCN(C(=O)CCCn2nnnc2CN2CCC(C)CC2)C1 (stereo not shown) | -8.13%
8 | Nc1ccccc1-c1nnc(-c2ccccc2N)n1N | 8.38%
9 | COc1ccc(S(=O)(=O)Cc2ccc(C(=O)N3CCN(c4ccccc4F)CC3)o2)cc1 | -52.8%
10 | Clc1nc2sccn2c1/C=N/n1cnc2ccccc21 | -10%
11 | O=C(Cn1cnc2c(oc3ccccc32)c1=O)c1ccccc1 | 2.38%
12 | COc1ccccc1CN1C[C@@H]2C[C@@H](c3ccc(Cl)cc3)N3CCC[C@@]23C1=O | -44.1%
13 | CCCn1c(SCC(=O)Nc2nnc(C)s2)nnc1-c1ccoc1C | 3.4%
14 | O=S(=O)(c1ccccc1)N1CCN(Cc2cccc(Cl)c2)CC1 | -18.1%
15 | COc1ccc(OC)c(S(=O)(=O)N(C)CC(=O)N2CCOCC2)c1 | 11.3%
16 | Cc1ccc(NC(=S)NCC2CCN(C(C)c3ccccc3)C2)cc1 (stereo not shown) | -57.5%
17 | COc1ccccc1CN1CCN(C(CC(C)C)c2nnnn2Cc2cccs2)CC1.Cl (stereo not shown) | -57.9%
18 | CC1CCc2cc(F)ccc2N1C(=O)c1ccncc1 (stereo not shown) | 7.7%
19 | COc1ccc(OCC(=O)N2CCN(C(=O)c3ccc(F)cc3)CC2)cc1 | -20.2%
20 | Cn1cc(CN2CCCC(CO)(Cc3ccccc3)C2)cn1 (stereo not shown) | 4.27%
21 | COc1ccc2c(c1)C(=O)Cc1ccccc1O2 | 0.762%
22 | O=C(O)c1cc(-c2ccc(Cl)cc2)n(-c2ccccc2)n1 | 30.3%

Row | SMILES | hERG current change (%, negative = inhibition) at 10uM
23 | CC(C)C(=O)Nc1ccccc1C(=O)OCC(=O)c1ccc2c(c1)OCCO2 | -10.4%
24 | CSCC[C@H](NC(=O)OC(C)(C)C)c1nnc(SCC(=O)Nc2ccc(C)cc2C)o1 | -50.1%
25 | O=C(/C=C/c1ccccc1)N/C(=C/c1ccccc1)C(=O)N1CCCCC1 | -58.7%
26 | CC(NS(=O)(=O)c1ccc(Br)cc1)C(c1cccs1)N1CCN(C)CC1 (stereo not shown) | -53.2%
27 | O=C(CSc1nnc(-c2ccco2)o1)NC1CC2CCC1C2 (stereo not shown) | -2.05%
28 | COCCn1c(N)c(N(Cc2ccccc2)C(=O)c2ccc(-c3ccc(Cl)cc3)o2)c(=O)[nH]c1=O | -45.5%
29 | O=C(c1cc(COc2ccc(F)cc2Cl)on1)N1CCN(c2cnccn2)CC1 | -46.9%
30 | COc1cc(C(=O)N2CCC(C(=O)Nc3cccc(C(C)=O)c3)CC2)cc(OC)c1OC | -2.12%
31 | Cc1ccccc1NC(=O)c1ccc(CN2CCc3ccccc3C2)cc1 | -16.4%
32 | CC(C)n1ncc2c(C(=O)N3CCN(Cc4ccc(Br)s4)CC3)cc(C3CC3)nc21 | -4.36%
33 | COc1ccc(CCN(C)C(=O)C2CCN(Cc3ccc(C)cc3)CC2)cc1OC.O=C(O)C(=O)O | -60.8%
34 | CCN(CC)S(=O)(=O)N1CCC(C(=O)NCc2ccc(C)cc2)CC1 | -16.9%
35 | Cc1cccc(CN2CCC(CNC(=O)Nc3ccc(F)c(Cl)c3)CC2)c1 | -74.9%
36 | O=C(COc1ccc(C(=O)c2ccccc2)cc1)NCc1ccc(F)cc1 | -6.64%
37 | Cc1ccc(NC(=O)c2ccc(Cl)c(N3C(=O)C=CC3=O)c2)cc1 | -0.826%
38 | Cc1c(C(=O)OCC(=O)N(C)c2ccccc2)oc2ccccc12 | 3.17%
39 | O=C(NCCCn1ncc2ccccc21)c1cc(COc2c(F)cccc2F)on1 | 6.73%
40 | Cc1ccc(C(=O)N2CCN(c3ncccn3)CC2)cc1 | 12.6%
41 | COC(=O)C1C(=O)C2=C(CC1C)NC(=O)CC2c1ccc(F)cc1 (stereo not shown) | 18.6%
42 | CC(C)(C)c1ccccc1NC(=O)COC(=O)CN1C(=O)NC2(CCCC2)C1=O | 15.8%
43 | Cc1ccccc1Cn1c(=O)n(CCCC(=O)NCc2ccco2)c(=O)c2ccccc21 | -15.5%
